Hits are enriched below; roughly 6% of the tested compounds scored in any of these assays.
D1 potentiator = Potentiators of Human D1 Dopamine Receptor: qHTS; AID 504651, 2011; 360,000 tested, 0.036% active; potentiation, % at 10 µM; HEK293 TREx D1 cells, calcium flux, dopamine EC20 potentiation; D(1A) dopamine receptor (Homo sapiens), P21728; in the data active = potentiation above about 30%
D3 antag = qHTS of D3 Dopamine Receptor Antagonist: qHTS. D3R cells, DiscoveRx beta-arrestin luminescence, antagonist mode; stronger effect = lower value. max response, negative = inhibition, %. 360,000 tested, 2.5% active. AID 652054, 2013; in the data active = max response below about -50%; inconclusive = no clear call, values can overlap the other calls
Target sequence (P35462 whole entry, looked up): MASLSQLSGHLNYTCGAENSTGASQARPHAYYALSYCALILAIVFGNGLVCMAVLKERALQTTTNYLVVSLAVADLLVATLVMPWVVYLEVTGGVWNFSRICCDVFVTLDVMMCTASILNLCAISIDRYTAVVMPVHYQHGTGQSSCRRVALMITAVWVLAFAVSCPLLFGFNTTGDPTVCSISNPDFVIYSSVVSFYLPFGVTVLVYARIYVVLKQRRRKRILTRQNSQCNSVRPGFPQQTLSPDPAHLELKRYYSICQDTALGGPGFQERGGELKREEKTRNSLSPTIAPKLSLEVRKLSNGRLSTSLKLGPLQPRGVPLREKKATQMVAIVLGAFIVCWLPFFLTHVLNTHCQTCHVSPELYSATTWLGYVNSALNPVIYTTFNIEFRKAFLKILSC
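Cells expressing the human receptor were seeded at 1500 cells/well, incubated overnight at 37 degrees C in 5% CO2, then exposed to library compounds with dopamine controls for 90 minutes at 37 degrees C before luminescent detection.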
D1 ag = Allosteric Agonists of the Human D1 Dopamine Receptor: qHTS; D(1A) dopamine receptor (Homo sapiens), P21728; HEK293 T-REx D1 cells, calcium flux, agonist mode; activation, % at 2 µM; 360,000 tested, 1% active; in the data active = activation above about 30%
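Tetracycline-induced HEK293 TREx D1 cells, force-coupled to calcium signalling, were dye-loaded with a no-wash calcium kit. Compound was pin-added after a 10 s baseline. Fluorescence was read kinetically at 1 cycle/s for 180 s, with calcium rises flagged as agonism.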
D3 ag = qHTS of D3 Dopamine Receptor Agonist: qHTS; D(3) dopamine receptor (Homo sapiens), P35462; D3R DiscoveRx beta-arrestin cells, luminescence, 90 min; max activation, %; 410,000 tested, 0.58% active; in the data active = max activation above about 30%
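Agonist-mode cell screen: cells plated at 1500/well and incubated overnight at 37 °C, then exposed to library compounds for 90 min at 37 °C. Detection reagent was added for 30–60 min at room temperature, and luminescence was read.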
D1 antag = Antagonist of Human D 1 Dopamine Receptor: qHTS; AID 504652, 2011; HEK293 TREx D1 cells, calcium flux, dopamine EC80; stronger effect = lower value; activity change, negative = inhibition, % at 10 µM; D(1A) dopamine receptor (Homo sapiens), P21728; 360,000 tested, 3.2% active; in the data active = activity change below about -30%
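Using tetracycline-induced force-coupled D1 Hek293 cells and a calcium dye, signals were followed for 180 s after compound, then for 180 s after EC80 dopamine, to detect inhibitors.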
Hits are given with their value; n = inactive; u = inconclusive; x = no result shown; ! = a repeat was not active.

SMILES	D1 potentiator	D3 antag	D1 ag	D3 ag	D1 antag
CSc1ccc(CN2CCN(Cc3ccccc3Cl)CC2)cc1	n	-96.5	n	n	n
CC1NCCOC1c1ccccc1 (stereo not drawn)	x	x	x	n	x
Cn1c(O)c(C=NCCCN2CCCC2=O)c(=O)n(C)c1=O	n	-64.7	n	n	n
O=C(c1ccc(N2CC3CC(C2)c2cccc(=O)n2C3)c([N+](=O)[O-])c1)N1CCCC1 (stereo not drawn)	n	n	n	n	-35
COc1cc2[nH]c(=S)n(-c3ccccc3)c(=O)c2cc1OC	n	n	n	n	n
CCC1(C)CC(=O)NC(=O)C1	x	x	x	n	x
CCn1ccnc1CN1CCCC(C(=O)c2cc(F)ccc2OC)C1 (stereo not drawn)	n	n	n	n	n
CN1CCN(Cc2nc3ccccc3c(=O)[nH]2)CC1	n	n	n	n	n
COc1cccc(OC)c1CN1CCCC(C(=O)c2cccc(Cl)c2)C1 (stereo not drawn)	n	-78.1	n	n	n
Cc1ccccc1-n1nc(C)c2c1NC(=O)CSC2c1ccc(N(C)C)cc1 (stereo not drawn)	n	x	n	n	n
N#Cc1ccc(NC(=O)CN2C(=O)NC3(CCCCCCC3)C2=O)cc1Cl	n	n	n	n	-57
CCOC(=O)c1cccc(C2=C(CNC(=O)c3nccs3)[C@H]3CC[C@@H](C2)N3Cc2ccccc2)c1	x	-57	x	n	x
CC(C)(C)NCC(O)c1cc(Cl)c(N)c(C(F)(F)F)c1 (stereo not drawn)	x	x	x	n	x
COc1ccc(C(CNC(=O)Cc2ccc(Cl)c(Cl)c2)N(C)C)cc1 (stereo not drawn)	n	n	n	n	n
COc1ccc(NC(=O)CN2C(=O)C(C)N=C(c3ccccc3F)c3cc(Cl)ccc32)c(OC)c1 (stereo not drawn)	n	x	n	n	n
COc1cc2[nH]c(=O)n(-c3ccc(C)cc3)c(=O)c2cc1OC	n	n	n	n	-44!
O=C(Nc1cccc(C(F)(F)F)c1)OC1CN2CCC1CC2 (stereo not drawn)	n	n	n	n	n
COc1ccccc1CC1/C(=N/O)C2CCN1CC2 (stereo not drawn)	n	n	n	n	-69
CCN(CC)c1ccc(N=Cc2c(O)n(CCc3ccc(OC)c(OC)c3)c(=O)[nH]c2=O)cc1	n	n	40.2	n	n
O=C1C(c2ccccc2)=C(N2CC2)c2ccccc21	n	n	n	n	n
O=C1NCN(c2ccccc2)C12CCNCC2	n	-86.1	n	n	n
COc1ccc(C(=O)C2CCCN(Cc3ccc(F)cc3F)C2)cc1F (stereo not drawn)	n	n	n	n	-32
C=CCN1C(=O)C2(C(C(=O)OCC)=C(N)Oc3ccccc32)c2c1c1ccccc1oc2=O (stereo not drawn)	n	n	n	n	n
O=c1[nH]c(=S)n(Cc2ccco2)c(O)c1C=NCc1cccs1	n	-70.3	n	n	n
O=C1C(=O)c2ccccc2-c2ccccc21	n	-67.2	n	n	n
SMILES	D1 potentiator	D3 antag	D1 ag	D3 ag	D1 antag
COc1ccc(C(=O)C2CCCN(CCc3ccccc3)C2)cc1OC (stereo not drawn)	x	-68.1	x	n	x
CC1(C)CC/C(=C/c2ccc(Cl)cc2)C1(O)Cn1cncn1 (stereo not drawn)	x	x	x	n	x
COc1ccc(OC)c(CC(C)N)c1 (stereo not drawn)	x	x	x	n	x
CC(Cc1ccccc1Sc1ccc(O)cc1)N(C)C (stereo not drawn)	n	-51.8	n	n	-48.5
CN1c2ccccc2C(NCCCCCCC(=O)O)c2ccc(Cl)cc2S1(=O)=O (stereo not drawn)	x	x	x	n	x
C[n+]1c2ccccc2nc2ccc(NCCO)cc21	n	-53.9	n	n	n
Cc1ccc(C)c(C2(O)CC(C)N(C)CC2C)c1 (stereo not drawn)	n	n	n	n	-46
c1cc2ccc3cccc4ccc(c1)c2c34	x	x	x	n	x
CS(=O)(=O)c1ccc(C(=O)C2C(=O)CCCC2=O)c([N+](=O)[O-])c1	x	x	x	n	x
C[C@]12CC[C@H]3[C@@H](CC[C@@]45O[C@@H]4C(O)=C(C#N)C[C@]35C)[C@@H]1CC[C@@H]2O	x	x	x	n	x
CN1C(=O)/C(=C\c2ccc(N3CCCCC3)o2)C(=O)NC1=S	n	u	33	n	n
COc1ccc(CN2CCN(Cc3ccccc3F)CC2)cc1	n	-73.1	n	n	n
CC(=O)N1CCC(N2CCCC(C(=O)c3cccc(Cl)c3)C2)CC1 (stereo not drawn)	n	n	n	128.8	n
COc1cccc(C(=O)C2CCCN(Cc3ccccn3)C2)c1 (stereo not drawn)	n	n	n	n	n
CCn1c(O)c(C=Nc2ccc(S(N)(=O)=O)cc2)c(=O)[nH]c1=S	n	n	n	n	n
O=C1CC(c2ccc(F)cc2)c2c(c3ccccc3oc2=O)O1 (stereo not drawn)	n	x	n	n	n
COc1cc(CC(C)N)c(OC)cc1Br (stereo not drawn)	x	x	x	n	x
CN1CCN(c2ccc(S(C)(=O)=O)cc2[N+](=O)[O-])CC1	n	n	n	n	n
NC(=O)c1ccc(N=Cc2c(O)n(Cc3ccco3)c(=O)[nH]c2=O)cc1	n	n	n	n	n
COc1ccc(OCC#CCN2CCC(C)CC2)cc1	n	u	n	n	n
CNc1ccc2nc3ccccc3[n+](C)c2c1	n	-58.5	n	n	n
CCC1C(C)=NN=C(c2ccc(OC)c(OC)c2)c2cc(OC)c(OC)cc21 (stereo not drawn)	x	x	x	n	x
CCCCN1CCC(O)(c2ccccc2)C(C(=O)c2ccccc2)C1 (stereo not drawn)	n	-65	n	n	n
CC(C)(C)n1nnnc1C(c1ccccc1)N1CCC2(CC1)C(=O)NCN2c1ccccc1 (stereo not drawn)	x	-67.4	x	n	x
Clc1ccc(OCC#CCN2CCCCCC2)cc1	n	-90.6	n	n	x
O=c1[nH]c2ccccc2n1C1CCN(C(c2cc3ccccc3o2)c2nnnn2-c2ccc3c(c2)OCCO3)CC1 (stereo not drawn)	x	n	x	43	x
